Data taken from the supplement of paper PMC6555819.

What was measured:
Test in all cases: PBM binding z-score (relative to random genomic background probes); higher = stronger binding; sequences stand for … in GC…GCGATTGACAGCGTAGAATGAAGG
[1] = test system: FXR:RXRa (NR concentration 270 nM, RXRa partner concentration 90 nM)
Outline: (§1)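 Ligand-free nuclear receptor dimers were bound for 1 h to custom Agilent 4×180K protein-binding microarrays. Detection used antibodies against each partner (one per run). Binding z-scores rest on regression-normalized fluorescence, with random background probes as the reference.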

[2] = test system: LXRa homodimer (NR concentration 270 nM)
Outline: as §1

[3] = test system: LXRb homodimer (NR concentration 270 nM)
Outline: as §1

[4] = test system: PPARa:RXRa (NR concentration 270 nM, RXRa partner concentration 90 nM)
Outline: as §1

[5] = test system: PPARg:RXRa (NR concentration 180 nM, RXRa partner concentration 90 nM)
Outline: as §1

[6] = test system: PPARg:RXRa 270nM:90nM, anti-RXR (NR concentration 270 nM, RXRa partner concentration 90 nM)
Outline: as §1

[7] = test system: PPARg:RXRa 30nM:10nM, anti-RXR (NR concentration 30 nM, RXRa partner concentration 10 nM)
Outline: as §1

[8] = test system: PPARg:RXRa 90nM:30nM, anti-RXR (NR concentration 90 nM, RXRa partner concentration 30 nM)
Outline: as §1

[9] = test system: PPARg:RXRa DBDmut IVT, anti-RXR (DBD mutation: RXRa K156A/R161A, NR concentration 270 nM, RXRa partner concentration 90 nM)
Outline: as §1

[10] = test system: PPARg:RXRa IVT, anti-PPARg (NR concentration 270 nM, RXRa partner concentration 90 nM)
Outline: as §1

[11] = test system: PPARg DBDmut:RXRa IVT, anti-PPARg (DBD mutation: PPARg1 K132A/R137A, NR concentration 270 nM, RXRa partner concentration 90 nM)
Outline: as §1

[12] = test system: PPARg DBDmut IVT, anti-PPARg (DBD mutation: PPARg1 K132A/R137A, NR concentration 270 nM)
Outline: as §1

[13] = test system: PPARg homodimer (NR concentration 180 nM)
Outline: as §1

[14] = test system: PXR:RXRa (NR concentration 270 nM, RXRa partner concentration 90 nM)
Outline: as §1

[15] = test system: PXR homodimer (NR concentration 270 nM)
Outline: as §1

[16] = test system: RARa:RXR (NR concentration 270 nM, RXRa partner concentration 90 nM)
Outline: as §1

[17] = test system: RARa homodimer (NR concentration 270 nM)
Outline: as §1

[18] = test system: RARb:RXRa (NR concentration 270 nM, RXRa partner concentration 90 nM)
Outline: as §1

[19] = test system: RARb homodimer (NR concentration 270 nM)
Outline: as §1

[20] = test system: LXRa:RXRa (NR concentration 270 nM, RXRa partner concentration 90 nM)
Outline: as §1

Sequence	PBM binding z-score [1]	PBM binding z-score [2]	PBM binding z-score [3]	PBM binding z-score [4]	PBM binding z-score [5]	PBM binding z-score [6]	PBM binding z-score [7]	PBM binding z-score [8]	PBM binding z-score [9]	PBM binding z-score [10]	PBM binding z-score [11]	PBM binding z-score [12]	PBM binding z-score [13]	PBM binding z-score [14]	PBM binding z-score [15]	PBM binding z-score [16]	PBM binding z-score [17]	PBM binding z-score [18]	PBM binding z-score [19]	PBM binding z-score [20]
CCTAGTTGGTCAAGGTCACATACGCTATAGGTAC	3.98	1.97	1.23	4	3.3	3.43	1.17	2.91	2.23	3.3	1.13	1	3.03	4.1	2.39	4.46	2.55	3.95	4.15	
CCTACTGGGCCACGAAAGGCCATTGATTCAGTGA	-0.0775	-0.396	-0.835	0.948	1.34	1.21	-0.199	0.589	5.23	5.01	-0.487	-0.189	0.0675	0.149	-0.378	0.18	-0.712	1.18	1.36	
CAAAATAGGTCACCGGAAGGTCAAAGTCCGCATG	7.48	5.46	1.73	6.51	9.14	7.64	6.2	7.69	7.95	8.01	1.87	1.44	8.87	6.56	1.96	8.2	4.27		5.89	
TCTAGTTGGTCACGGAGGTCCCACACGACGGGTA	-0.177	0.0478	-0.115	0.66	0.739	1.93	3.06	2.25	1.68	2.31	0.993	1.03	0.373	0.138	-0.319	0.243	0.299	1.57	1.32	
AATACAGGGTCATCGTAGGTCAGAGTACGCACAG	7.7	5.76	1.95		7.46	6.38	3.55	5.23	3.26	5.07	3.45	1.68	3.34		1.57	6.33	1.7	4.69	4.58	
CGTCAAAGTTCAACTAAGGTTACGTAAAGCACGC	7.19	6.3	2.31		5.53	5.55	2.42	4.33	0.789	2.44	1.54	1.43	3.83		8.22	5.27	1.91	5.44	5.67	
CCGAGGAGGTTACGAGGGGGCATTCAGTGCGAAT	4.41	1.63		4.29	2.38	3.52	0.838	2.45	1.54	3.07			1.6	6.25	6.9	3.97	-0.256	2.89	2.52	
CCTACTGGGCCATTCAGAGGGCATTGATCATATG	-0.338	0.468	-0.759		0.602	0.565	-0.432	-0.127	4.54	3.43	-0.276	-0.131	0.0332		-0.0942	0.0322	-0.556	1.09	1.27	
GGAACGAGGGCATTCGAGTTCATAGCATGGCGAT	3.41	6.2	-0.617		1.4	1.33	-0.096	0.725	2.82	2.61	0.143	-0.584	0.888		14	2.84	-0.506	2.75	2.4	
CGAACTAGGTCAAGGCCAGTGAATCTCCGCACGC		0.284	-0.563	5.04	7.33	6.58	3.87	6.13	8.07	8.42	3.5	2.31	1.99	1.35	-0.029	2.32	0.0978	4.11	3.35	2.42
ACTCGGTGGACAAAGGTCAGAGCTACGCCAGTGA		0.715	-0.512	4.25	6.18	6.42	5.2	6.63	0.195	3.04	-0.478	-0.742	2	3.37	-0.0874	4.02	0.366	3.96	4.06	3.52
ATCGAAAGGTCCACGAGGTGAGTATACACCGTTT		-0.0739	-0.26	0.734	0.818	0.448	0.0544	0.533	0.0323	0.791	0.466	0.248	0.167	0.264	-0.268	0.714	0.24	1.66	1.2	0.186
TGTATGAGGTTAAAGATCAGGGAACGTGGCGTCG		0.262	1.41	4.16	4.1	5.21	3	4.93	0.702	1.99	0.959	0.628	1.78	2.38	0.249	3.55	1.35	2.49	1.35	3.09
CCGAGTAGGTTACTAGGGGGCATTCAGTGCGAAT	2.3	6.06			2.37	3.48	1.14	2.93	4.55	4.9			1.47	4.21	6.49	2.34	0.177	1.92	2.16	
ATATGTAGTTTATCGGGTCATTCAGTTTGCGCAT	2.53	3.41	0.952		1.86	2.34	0.761	1.64	2.99	3.77	1.29	1.84	1.72	3.46	7.31	3.03	1.18	2.26	2.91	
